# The full ranking holds about 33,000 sequences; the median of “E-score (-0.5 to 0.5)” is about -0.017, and the highest 2% start at about 0.3. This excerpt belongs to a sample that is enriched for the highest values.
# Molecular target: T1, Sut1 (UniProt P53032)
# T1 sequence: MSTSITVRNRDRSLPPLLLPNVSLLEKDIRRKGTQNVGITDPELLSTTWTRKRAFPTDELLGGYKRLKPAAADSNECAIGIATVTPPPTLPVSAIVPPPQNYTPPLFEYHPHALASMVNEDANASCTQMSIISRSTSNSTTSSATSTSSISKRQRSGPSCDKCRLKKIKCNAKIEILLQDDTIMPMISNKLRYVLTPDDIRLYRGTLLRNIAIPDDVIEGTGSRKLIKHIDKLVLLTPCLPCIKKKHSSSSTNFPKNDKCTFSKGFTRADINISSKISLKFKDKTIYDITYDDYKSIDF
# Assay: PBM E-score (8-mer binding enrichment) (E-score (-0.5 to 0.5)); higher = stronger / more preferred TF binding
# Conditions: protein concentration: 200 nM; construct: GST-full length
# Procedure, shortened: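 Full-length yeast transcription factors or their DNA-binding domains, GST-tagged and expressed with PURExpress, were applied at about 100-200 nM to universal all-10-mer Agilent arrays. These arrays had been made double-stranded by primer extension on fresh or once-stripped slides. Detection used fluorescent anti-GST, normalisation used masliner, and E-scores for ungapped eight-base words pooled with reverse complements came from the Universal PBM Analysis Suite.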
row,Sequence,PBM E-score
1,AACTAAAG,0.195
2,TAGAAGCA,-0.0194
3,AGTGTGGA,0.0491
4,ACCCATGA,-0.124
5,TACTTATA,0.151
6,AACTGTCG,0.00476
7,GTCATACA,0.226
8,TATACGCA,0.0114
9,ACTGGATC,-0.0162
10,AAGGAGTA,0.0607
11,CCGGAATC,0.326
12,GATATTAA,0.285
13,CTGGAAAC,-0.0136
14,TCATCGGA,0.395
15,AGCCTACG,-0.109
16,GTGTTTCA,0.0164
17,AATTTTAT,0.317
18,AGTATATA,0.395
19,ATAAAGAA,0.19
20,CAGGTGGC,-0.219
21,AGTTAATC,0.16
22,AATCGGAT,0.183

row,Sequence,PBM E-score
1,CCCCGAAC,0.0945
2,AGCCTAGA,-0.224
3,ATTCAGGA,0.0993
4,ATAAGTCG,0.0862
5,GAGGACTA,0.0368
6,AAGATGGC,-0.0118
7,CATCTGAG,-0.143
8,CTCCGCCC,0.217
9,AAAAACAA,0.316
10,CCTCCGCA,-0.205
11,CGACTCCC,-0.211
12,CCGGACAC,0.112
13,CACTATCA,-0.0232
14,TCGTTCCA,-0.0676
15,ATATATAG,0.329
16,TAAACGAA,0.263
17,GGCCGACA,-0.0715
18,CGCCGAAG,0.0368
19,CTTCTTCA,-0.102
20,CACCGGCG,0.117
21,CAAACTCA,0.0357
22,CCCGAGGA,-0.118

row,Sequence,PBM E-score
1,CAAACTCG,-0.013
2,ACGGACTC,0.393
3,GTACGGAA,0.22
4,ATCAGTTA,0.204
5,TAATTATA,0.349
6,ATTTCCGG,0.325
7,GCTCCAGA,-0.199
8,GCTTCGAC,-0.218
9,CGTCCGCC,-0.124
10,GAGTGAAC,-0.111
11,CCGGAGCA,0.307
12,AAGGCTGG,-0.146
13,CCCGGAGC,0.406
14,GACTGATA,0.0856
15,AGCCCATC,-0.23
16,AGTCCGAG,0.489
17,ATACAAAG,0.119
18,CAATCTCA,-0.0455
19,ATTTTTAA,0.249
20,ATCTCCCG,-0.0416
21,ATGGAGTC,0.0281
22,AGGACATC,0.0505

row,Sequence,PBM E-score
1,ATTCTCCA,-0.0299
2,ATCCGTGC,0.0778
3,CAGGTGAC,-0.157
4,CATCTCCG,0.478
5,AATTCCAT,0.0698
6,TGGGTTAA,-0.0031
7,ACTGTCAA,-0.099
8,AACCCGTA,-0.0786
9,GACTCCTA,0.0134
10,AGCAGTAA,0.0389
11,ATTACTCG,0.0802
12,ATCCGAAT,0.32
13,CACGGACA,0.153
14,CACTCCGA,0.471
15,AAACCCCG,0.441
16,ATTAATTG,0.187
17,ATGAGTCA,-0.0351
18,ATACTCCA,-0.0121
19,ACCTTGCT,-0.0591
20,ATGAATAA,0.146
21,AGCCCGTG,-0.224
22,CGACGGAC,0.349

row,Sequence,PBM E-score
1,CTAACTAG,0.302
2,AGCAATTG,0.175
3,CAATGATA,0.144
4,CGCCGGCG,0.375
5,AAGAACTT,0.183
6,ACCGGAGC,0.353
7,AATTTCCG,0.257
8,CCTTCGAC,-0.232
9,ATGATAAA,0.233
10,AAATAATC,0.235
11,CTACCAGC,-0.212
12,TAGCCGGA,0.282
13,ACCCCGGC,0.183
14,AGAGTCCC,-0.0834
15,ACAACGGA,0.335
16,GGCTGACC,-0.205
17,CCATATAG,-0.0893
18,GATAATAA,0.234
19,CTAACGAA,-0.0566
20,CTTTCCGA,0.226
21,AAACCGGA,0.309
22,CAATCGAG,-0.309

# Source: the supplement of paper PMC3334620
